Epigenetic mod = qHTS Assay for Epigenetic Modulators; mouse C127i GFP locus derepression, cytometry, 30 h; Potency, µM (series often up to 46.1 µM), without a hit: top-dose GFP derepression (activation); 0.09% of 68,000 active; note: % of control where 0% means no effect
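Read-out is the number of GFP-positive cells, scored as fluorescent objects 20 to 120 um wide, reflecting derepression of a silenced CMV-GFP reporter in murine C127i cells after 30 h compound exposure at 37 C.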
Ub-GFP proteasome = Ubiquitin-GFP Assay; Ubiquitin-GFP reporter cells, proteasome inhibition, GFP fluorescence; response scale: untreated = 0%, 10 µM MG-132 = 100%; 67,000 tested, under 10 active; Potency, µM (doses to about 45.9 µM), for the others: at the top dose activation (GFP accumulation), usual class: activators; AID 526, 2006; active = well fitted activation curve with a large enough effect, not every such curve was filed as active; inconclusive = small, poorly fitted or top-dose-only effect, or another doubt; inactive = no such curve, though single readings can be large or run the other way; note: potency is the fitted concentration of half-maximal effect
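Proteasome block read as GFP accumulation: ubiquitin(G76V)-GFP U2OS cells exposed to compound (2.9 nM–46 uM) for 4 hr at 37 C. Normalization used untreated cells as 0% and 10 uM MG-132 as 100%; concentration-response curves fitted.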
Tau fil binding = qHTS Assay for Tau Filament Binding; recombinant tau filaments, thioflavin S fluorescence, 15 h; filaments grown with octadecylsulfate alongside compound; Microtubule-associated protein tau (Homo sapiens), P10636; 2% of 71,000 active; Potency, µM (series often up to 57.1 µM), without a hit: top-dose activity change, negative = inhibition;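 note: potency is the fitted concentration of half-maximal effect; % is set by controls: 0 for no effect and ±100 for the full control effect; actives lower thioflavin S fluorescence by blocking filaments or displacing dye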
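Read-out: ThS fluorescence, 450 nm excitation/510 nm emission; lower signal marks blocked filament formation or displaced dye. Tau at 1 uM with 30 uM ODS, 10 uM ThS, 5 mM DTT, 100 mM NaCl, 10 mM HEPES pH 7.4; 15 h, 37 C.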
HBB splice mod = qHTS Assay for Modulators of Hemoglobin Beta Chain Splicing. HBB splicing reporter cell assay, activation; EGFP reporter with mutant IVS2-654 intron; response scale: normalised to 500 nM splice-correcting PNA. Potency, µM (doses to about 46.1 µM), without a hit: top-dose activation, most hits filed as activators. 0.06% of 65,000 active. AID 925, 2007; note: potency is the fitted concentration of half-maximal effect; 0% is about no effect
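Compounds were applied for 2 days to HeLa EGFP-654 cells, 500/well in Optimem with 2% FCS. The reporter's EGFP is disrupted by mis-splicing of beta-globin intron IVS2-654. Readout: summed well GFP fluorescence from 488 nm laser scanning; reference was 500 nM antisense […] 654 PNA.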
15-hLO-2 inh = qHTS Assay for Inhibitors of 15-hLO-2 (15-human lipoxygenase 2); AID 881, 2007; Potency, µM (highest dose often 57.1 µM), for the others: at the top dose activity change, negative = inhibition, usual class: inhibitors; Polyunsaturated fatty acid lipoxygenase ALOX15B (Homo sapiens), O15296; 0.56% of 110,000 active; purified 15hLO-2, xylenol orange hydroperoxide absorbance; note: potency is the fitted concentration of half-maximal effect; % is set by controls: 0 for no effect and ±100 for the full control effect; nearly all actives have a fitted effect of over 60% in size
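Purified human 15hLO-2 (50 nM final) preincubated with compounds 15 min at room temperature in 25 mM Hepes pH 7.5, 0.01% Triton X-100, then 45 uM arachidonic acid added for 90 min; hydroperoxide detected via ferrous/xylenol orange, 573/405 nm absorbance ratio.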
15-hLO inh = qHTS Assay for Inhibitors of 15-hLO (15-human lipoxygenase); Polyunsaturated fatty acid lipoxygenase ALOX15 (Homo sapiens), P16050; purified 15hLO-1, xylenol orange hydroperoxide absorbance; Potency, µM (highest dose often 57.1 µM), inactives show at the highest dose activity change, negative = inhibition, actives largely listed as inhibitors; 1.4% of 74,000 active; AID 887, 2007; note: potency is the fitted concentration of half-maximal effect; % is set by controls: 0 for no effect and ±100 for the full control effect; nearly all actives have a fitted effect of over 55% in size
Target sequence (P16050 whole entry, looked up): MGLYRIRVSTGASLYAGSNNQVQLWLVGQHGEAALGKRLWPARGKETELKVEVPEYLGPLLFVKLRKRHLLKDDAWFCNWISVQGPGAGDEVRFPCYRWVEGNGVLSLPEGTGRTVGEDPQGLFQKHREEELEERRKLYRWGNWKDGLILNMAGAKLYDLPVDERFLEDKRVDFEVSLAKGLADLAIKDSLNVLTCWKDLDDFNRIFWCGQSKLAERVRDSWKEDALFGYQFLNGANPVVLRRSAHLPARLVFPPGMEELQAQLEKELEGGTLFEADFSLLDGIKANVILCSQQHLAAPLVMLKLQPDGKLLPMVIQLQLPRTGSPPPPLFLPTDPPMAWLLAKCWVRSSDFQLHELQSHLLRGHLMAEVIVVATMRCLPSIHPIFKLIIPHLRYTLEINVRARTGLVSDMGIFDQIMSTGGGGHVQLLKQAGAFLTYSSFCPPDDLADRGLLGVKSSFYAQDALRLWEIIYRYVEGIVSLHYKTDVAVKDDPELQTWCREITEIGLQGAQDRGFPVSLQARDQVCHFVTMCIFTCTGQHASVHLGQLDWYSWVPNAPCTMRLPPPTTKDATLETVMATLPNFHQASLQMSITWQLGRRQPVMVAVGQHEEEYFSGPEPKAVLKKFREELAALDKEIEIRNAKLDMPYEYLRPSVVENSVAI
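Readout: Fe(III)-xylenol orange absorbance, 573-to-405 nm ratio as reaction progress. Enzyme 40 nM purified human 15hLO-1, substrate 50 uM arachidonic acid, 6 min RT after 15 min compound preincubation; Hepes pH 7.5 buffer with Triton X-100.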
An asterisk follows results filed as active; i = inactive; ? = inconclusive; · = no result shown; [ ] = dose if it differs, or a comment. Hits are enriched below; roughly 2.3% of the tested compounds scored in any of these assays. Unless noted, calls come from the whole dose curve; as a rule, active = well fitted curve in the direction sought with a large enough effect; inconclusive = small, poorly fitted or top-dose-only effect, or another doubt; inactive = no such curve, though single readings can be large; an effect the other way counts as inactive or inconclusive.

SMILES	Epigenetic mod	Ub-GFP proteasome	Tau fil binding	HBB splice mod	15-hLO-2 inh	15-hLO inh
N#C/C(=C\NC(=S)c1ccncc1)c1nc2ccccc2s1	?	2.6%[9.17 µM]	98.5%[11.4 µM]	?	-3.3%[11.4 µM]	-2.3%[11.4 µM]
Nc1ccc(CCNc2ncnc3c2ncn3[C@@H]2O[C@@H](CO)[C@H](O)[C@@H]2O)cc1	-1.7%	4.3%	-0.2%	0.1%	-1.3%	3.6%
Cn1cccc1C(=O)N1CCC2(CC1)CCN(c1ccc(-c3ccccc3)cc1)CC2	-0.1%[9.22 µM]	-2.1%	15.8µM*	-2.3%	7.9%	-9.9%
COCCCNC(=O)C(C#N)c1nc2ccccc2nc1N1CCN(Cc2ccccc2)CC1 (centres undefined)	-2.6%[20.6 µM]	·	·	·	11.1%	·
Cn1c(=O)c(-c2cc(F)cc(F)c2)nc2cnc(Oc3cccc(Cl)c3)nc21	5.0%[9.22 µM]	-5.7%	10µM*	-0.9%	-6.3%	-9.5%
CC1CCN(C(=O)N2c3ccccc3Sc3ccccc32)CC1	·	·	·	·	5.8%	·
CC(C)COC(=O)C(C#N)c1nc2ccccc2nc1N1CCN(Cc2ccccc2)CC1 (centres undefined)	0.0%	14.6%	2µM*	2.8%[1.84 µM]	1.4%[2.29 µM]	4.9%
CO[C@@H]1/C=C\O[C@@]2(C)Oc3c(C)c(O)c4c(c3C2=O)C(=N[C@H]2CC[C@H](O)O[C@@H]2C)C=C(NC(=O)/C(C)=C\C(=O)[C@@H]2C[C@@H]2[C@@H](O)[C@H](C)[C@@H](O)[C@H](C)[C@H](OC(C)=O)[C@@H]1C)C4=O	2.3%[9.22 µM]	-1.0%[9.17 µM]	23.6%[11.4 µM]	2.3%[9.22 µM]	-2.7%[11.4 µM]	2µM*
Nc1nc(-c2c[nH]c3ccccc23)cs1	-1.2%	-1.7%	25.1µM*	-1.7%	-13.9%	?
CCOC(=O)c1c(C)oc2c1c1c(c3ccccc32)OCN(Cc2cccnc2)C1	-8.7%	10.5%	47.3%	-1.1%	14.8%	2µM*
CCOC(=O)C1=C(C)NC(C)=C(C(=O)OC)[C@@H]1c1cccc(Cl)c1Cl	-1.7%[20.6 µM]	-4.7%[20.5 µM]	9.5%[25.6 µM]	-0.7%[20.6 µM]	4.6%[25.6 µM]	-2.8%[25.6 µM]
O=C(c1ccc(Cl)cc1)c1ccc(CN2C(=O)c3ccccc3C2=O)o1	·	·	·	·	-10.5%	·
CCOc1cc(N2CCOCC2)c(OCC)cc1NC(=O)CCS(=O)(=O)c1ccc(Cl)cc1	0.0%	0.1%	25.1µM*	-0.3%[57.5 µM]	-3.3%	-2.3%
Cc1cc(=O)c2c(O)c3c(O)cc(O)c4c5c(O)cc(O)c6c(O)c7c(=O)cc(C)c8c1c2c(c34)c(c65)c78	·	·	·	·	2.51µM*	·
N#CCCn1c(=O)c(-c2ccc(Cl)cc2)nc2cnc(N3CCOCC3)nc21	7.7%[9.22 µM]	4.0%	35.4%	1.3%	-4.9%	-6.6%
COc1ccc2[nH]c3c(c2c1)CN(C)CC3	5.7%	-5.5%	25.1µM*	-0.4%	5.5%	?
CCc1c(C)sc(NC(=O)CC#N)c1C#N	2.7%	-2.5%	12.6µM*	0.1%	-22.9%	-11.2%
COc1ccc(OC)c(NC(=O)Nc2ccccc2C)c1	-3.8%	23.2%	-0.4%	2.0%	8.6%	3.0%
COC(=O)[C@H](N)Cc1ccc(Cl)cc1	-2.2%	1.9%	-6.8%	1.2%	18.1%	8.5%
Oc1ccccc1-c1cc(-c2ccco2)[nH]n1	·	·	·	·	-2.3%	·
C/C(CCC(=O)OC[C@@H]1O[C@H](C#Cc2ccccc2)C=C[C@@H]1Oc1ccc(C)cc1)=N/O[C@@H](C)c1cn([C@H]2COC[C@H]2O)nn1	·	·	·	2.0%[9.22 µM]	·	-1.2%[11.4 µM]
N=c1c(C(=O)NCc2ccc(F)cc2)cc2c(=O)n3ccccc3nc2n1CC1CCCO1 (centres undefined)	4.7%	-0.9%	3.16µM*	0.0%[57.5 µM]	-5.9%	-13.6%
c1ccn(-c2ccc(N3CCOCC3)cc2)c1	·	·	·	·	-1.5%	·
COc1ncc2nc(-c3cn(C)c4ccccc34)c(=O)n(CCc3ccccc3)c2n1	-0.5%[9.22 µM]	9.5%	183.4%	1.1%	-8.1%	-0.3%
CC(=O)OCC1OC(C#Cc2ccc(Cl)cc2)C=CC1OC(C)=O (centres undefined)	·	·	·	1.6%[9.22 µM]	·	-14.5%[11.4 µM]
SMILES	Epigenetic mod	Ub-GFP proteasome	Tau fil binding	HBB splice mod	15-hLO-2 inh	15-hLO inh
O=C(NCCCCN1CCCC1)c1ccc(Cc2nc3ccccc3[nH]2)cc1	·	·	·	·	·	3.5%
O=C(O)C1Cc2c([nH]c3ccccc23)C(c2ccc3c(c2)OCO3)N1 (centres undefined)	-1.2%	-5.1%	112.0%	-7.5%	-5.9%	12.6µM*
Cc1ccc(C(=O)c2c(C)oc3c2C(=O)C(=O)c2ccccc2-3)cc1	·	·	·	·	25.1µM*	·
Cc1ccc(NC(=O)c2ccc(Cl)c(N3C(=O)C=CC3=O)c2)cc1	·	·	·	·	0.316µM*	·
CCN(CC)c1ccc(NC(=O)c2cccc(C)c2OC)c(C)c1	0.0%	5.8%	25.1µM*	-2.2%	?	?
NC(Cc1c[nH]c2ccccc12)C(=O)O (centres undefined)	·	·	·	·	9.9%	7.94µM*
COc1cc(NS(C)(=O)=O)c(OC)cc1NC(=O)c1ccccc1	2.6%	-6.0%	15.8µM*	-0.6%	-2.3%	1.8%
CCN=c1scc(-c2ccc3c(c2)NC(=O)CO3)n1N=C1CCCC1	?	-2.8%	12.6µM*	1.0%	?	-19.1%
O=C(Nc1ccc(-c2noc(COc3ccccc3Cl)n2)cc1)c1ccco1	1.7%	-2.9%	3.16µM*	-2.2%	·	-4.1%
Cc1ccc(C2C(C#N)=C(N)Oc3n[nH]c(-c4cccs4)c32)s1 (centres undefined)	-1.9%	2.1%	-12.8%	0.1%	-3.4%	25.1µM*
CCCn1c(=N)c(C(=O)NCC2CCCO2)cc2c(=O)n3cccc(C)c3nc21 (centres undefined)	-0.3%	1.6%	-13.7%	-0.6%	-21.1%	-1.3%
